Reference: PubChem BioAssay (NCI)
The panel holds about 79,000 compounds, 15% with a hit somewhere; the sample as a whole holds those more often. A number with no mark means an inactive call. The source made the active and inactive calls. Rule as the data show it: active = growth inhibition above about 70%; inactive = the rest.

Legend:
[1] = NCI Yeast Anticancer Drug Screen. Data for the rad52 strain (AID 147);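 also: 0% = growth of vehicle-treated control cultures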; settings: S. cerevisiae rad52 mutant growth inhibition, stronger effect = higher value
In short: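 Yeast strain carrying a DNA damage repair alteration was exposed to test compounds. Growth inhibition was measured relative to vehicle-treated controls.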

[2] = NCI Yeast Anticancer Drug Screen. Data for the wt1 strain (AID 149);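 also: 0% = growth of vehicle-treated wt1 cultures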; settings: S. cerevisiae wt1 strain (SPY 50644) growth inhibition, stronger effect = higher value
In short: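 Growth inhibition read against vehicle controls after compound exposure of the wt1 yeast strain.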

[3] = NCI Yeast Anticancer Drug Screen. Data for the rad50EPP+ strain (AID 151);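 also: 0% = growth of vehicle-treated control cultures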; settings: S. cerevisiae rad50 mutant strain, stronger effect = higher value
In short: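 Yeast strain carrying rad50 alteration (rad50EPP+) exposed to compounds; growth inhibition measured relative to vehicle-treated controls.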

[4] = NCI Yeast Anticancer Drug Screen. Data for the mgt1 strain (AID 153); settings: S. cerevisiae mgt1 mutant growth inhibition, stronger effect = higher value
In short: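 Yeast mgt1 strain (DNA repair/cell-cycle alteration panel) exposed to compounds; growth inhibition measured relative to vehicle-treated controls.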

[5] = NCI Yeast Anticancer Drug Screen. Data for the rad50 strain (AID 155);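 also: 0% = growth of vehicle-only cultures of the same strain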; settings: S. cerevisiae rad50 strain growth inhibition, stronger effect = higher value
In short: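 Readout: growth inhibition relative to vehicle-treated cultures. Compound exposure was carried out in a genetically defined yeast strain deficient in DNA damage repair.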

[6] = NCI Yeast Anticancer Drug Screen. Data for the mec2-1 strain (AID 157); settings: S. cerevisiae mec2-1 strain, stronger effect = higher value
In short: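 mec2-1 yeast strain, carrying an alteration in DNA damage repair or cell cycle control, was exposed to compounds; growth inhibition was measured relative to vehicle-treated controls.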

[7] = NCI Yeast Anticancer Drug Screen. Data for the rad14 strain (AID 159);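 also: 0% = growth of vehicle-treated control cultures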; settings: S. cerevisiae rad14 strain growth inhibition, stronger effect = higher value
In short: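 Growth inhibition vs vehicle controls; genetically altered yeast strain (DNA damage repair defect) treated with test compounds.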

[8] = NCI Yeast Anticancer Drug Screen. Data for the sgs1 mgt1 strain (AID 161);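 also: 0% = growth of cultures given vehicle only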; settings: S. cerevisiae sgs1 mgt1 strain, stronger effect = higher value
In short: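 Compounds are added to genetically altered yeast, and growth is compared with cultures given vehicle alone to give percent inhibition.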

[9] = NCI Yeast Anticancer Drug Screen. Data for the CLN2oe strain (AID 163);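 also: 0% = growth of vehicle-only control cultures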; settings: S. cerevisiae CLN2oe strain, stronger effect = higher value
In short: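 Yeast cells carrying a defined cell-cycle control alteration were exposed to test compounds. Growth inhibition was scored against vehicle-treated control cultures.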

[10] = NCI Yeast Anticancer Drug Screen. Data for the cln2 rad14 strain (AID 165);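 also: 0% = growth equal to vehicle treated cultures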; settings: S. cerevisiae cln2 rad14 strain, stronger effect = higher value
In short: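 Yeast carrying cln2 and rad14 alterations (cell cycle control and DNA damage repair) were exposed to compounds. Growth inhibition was measured against vehicle-treated controls.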

[11] = NCI Yeast Anticancer Drug Screen. Data for the bub3 strain (AID 167); settings: S. cerevisiae bub3 mutant strain, stronger effect = higher value
In short: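 Readout: yeast growth inhibition, expressed relative to vehicle-only wells. The test organism is a mutant strain from a panel with lesions in DNA repair or checkpoint genes.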

[12] = NCI Yeast Anticancer Drug Screen. Data for the wt2 strain (AID 169);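 also: 0% = growth of vehicle-treated yeast cultures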; settings: S. cerevisiae wt2 strain growth inhibition, stronger effect = higher value
In short: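 Yeast cells were exposed to test compounds, and growth inhibition was measured relative to vehicle-treated controls.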

[13] = NCI Yeast Anticancer Drug Screen. Data for the mlh1 strain (AID 171);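 also: 0% = growth of vehicle-treated control cultures of the same strain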; settings: S. cerevisiae mlh1 strain growth inhibition, stronger effect = higher value
In short: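 Yeast carrying a defined genetic alteration in DNA damage repair or cell cycle control were exposed to test compounds. Growth inhibition was measured relative to vehicle-treated controls.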

[14] = NCI Yeast Anticancer Drug Screen. Data for the sgs1 strain (AID 173);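 also: 0% = growth of vehicle-only control cultures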; settings: S. cerevisiae sgs1 mutant, stronger effect = higher value
In short: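 Yeast mutant strains carrying defined defects in DNA damage repair or cell cycle control were exposed to test compounds. Growth inhibition was scored against vehicle-treated controls.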

[15] = NCI Yeast Anticancer Drug Screen. Data for the mlh1 rad18 strain (AID 175); settings: S. cerevisiae mlh1 rad18 strain growth inhibition, stronger effect = higher value
In short: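 Growth inhibition of the yeast strain was measured after compound exposure and expressed relative to vehicle-treated controls. The strain carries defined defects in DNA damage repair.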

[16] = at 5.0 µM (retest, dose inferred, filed as 0.5)
[17] = at 50.0 µM (retest, dose inferred, filed as 5.0)

Br[Se]c1ccccn1
growth inhibition ([1]; at 1.2 µM): 2% | growth inhibition ([1]; at 3.7 µM): 53% | growth inhibition ([1]; at 11.0 µM): 97% (active) | growth inhibition ([1]; at 33.0 µM): 99% (active) | growth inhibition ([1]; at 100.0 µM): 98% (active) | growth inhibition ([2]; at 1.2 µM): 2% | growth inhibition ([2]; at 3.7 µM): 10% | growth inhibition ([2]; at 11.0 µM): 58% | growth inhibition ([2]; at 33.0 µM): 99% (active) | growth inhibition ([2]; at 100.0 µM): 99% (active) | growth inhibition ([3]; at 1.2 µM): -9% | growth inhibition ([3]; at 3.7 µM): 59% | growth inhibition ([3]; at 11.0 µM): 98% (active) | growth inhibition ([3]; at 33.0 µM): 99% (active) | growth inhibition ([3]; at 100.0 µM): 98% (active) | growth inhibition ([4]; at 1.2 µM): -3% | growth inhibition ([4]; at 3.7 µM): 12% | growth inhibition ([4]; at 11.0 µM): 79% (active) | growth inhibition ([4]; at 33.0 µM): 99% (active) | growth inhibition ([4]; at 100.0 µM): 99% (active) | growth inhibition ([5]; at 1.2 µM): 5% | growth inhibition ([5]; at 3.7 µM): 91% (active) | growth inhibition [5, 16]: 44% | growth inhibition ([5]; at 11.0 µM): 97% (active) | growth inhibition ([5]; at 33.0 µM): 98% (active) | growth inhibition [5, 17]: 99% (active) | growth inhibition ([5]; at 50.0 µM): 99.5% (active) | growth inhibition ([5]; at 100.0 µM): 98% (active) | growth inhibition ([6]; at 1.2 µM): 0% | growth inhibition ([6]; at 3.7 µM): 34% | growth inhibition [6, 16]: 29% | growth inhibition ([6]; at 11.0 µM): 89% (active) | growth inhibition ([6]; at 33.0 µM): 99% (active) | growth inhibition [6, 17]: 100% (active) | growth inhibition ([6]; at 50.0 µM): 99.8% (active) | growth inhibition ([6]; at 100.0 µM): 99% (active) | growth inhibition ([7]; at 1.2 µM): 5% | growth inhibition ([7]; at 3.7 µM): 36% | growth inhibition ([7]; at 11.0 µM): 99% (active) | growth inhibition ([7]; at 33.0 µM): 99% (active) | growth inhibition ([7]; at 100.0 µM): 99% (active) | growth inhibition [8, 16]: -5% | growth inhibition [8, 17]: 99% (active) | growth inhibition ([8]; at 50.0 µM): 99.6% (active) | growth inhibition ([9]; at 1.2 µM): -11% | growth inhibition ([9]; at 3.7 µM): 11% | growth inhibition ([9]; at 11.0 µM): 62% | growth inhibition ([9]; at 33.0 µM): 99% (active) | growth inhibition ([9]; at 100.0 µM): 99% (active) | growth inhibition [10, 16]: 9% | growth inhibition [10, 17]: 99% (active) | growth inhibition ([10]; at 50.0 µM): 98.3% (active) | growth inhibition ([11]; at 1.2 µM): -2% | growth inhibition ([11]; at 3.7 µM): 20% | growth inhibition [11, 16]: 75% (active) | growth inhibition ([11]; at 11.0 µM): 93% (active) | growth inhibition ([11]; at 33.0 µM): 98% (active) | growth inhibition [11, 17]: 100% (active) | growth inhibition ([11]; at 50.0 µM): 99.7% (active) | growth inhibition ([11]; at 100.0 µM): 98% (active) | growth inhibition ([12]; at 1.2 µM): 1% | growth inhibition ([12]; at 3.7 µM): 14% | growth inhibition ([12]; at 11.0 µM): 80% (active) | growth inhibition ([12]; at 33.0 µM): 99% (active) | growth inhibition ([12]; at 100.0 µM): 99% (active) | growth inhibition ([13]; at 1.2 µM): -1% | growth inhibition ([13]; at 3.7 µM): 22% | growth inhibition ([13]; at 11.0 µM): 84% (active) | growth inhibition ([13]; at 33.0 µM): 99% (active) | growth inhibition ([13]; at 100.0 µM): 99% (active) | growth inhibition ([14]; at 1.2 µM): 0% | growth inhibition ([14]; at 3.7 µM): 23% | growth inhibition ([14]; at 11.0 µM): 83% (active) | growth inhibition ([14]; at 33.0 µM): 99% (active) | growth inhibition ([14]; at 100.0 µM): 99% (active) | growth inhibition [15, 16]: 31% | growth inhibition [15, 17]: 99% (active) | growth inhibition ([15]; at 50.0 µM): 99.7% (active)

c1c(N2CCOCC2)ssc1=[N+]1CCOCC1
growth inhibition ([1]; at 1.2 µM): 0% | growth inhibition ([1]; at 3.7 µM): 0% | growth inhibition ([1]; at 11.0 µM): -4% | growth inhibition ([1]; at 33.0 µM): -4% | growth inhibition ([1]; at 100.0 µM): -2% | growth inhibition ([2]; at 1.2 µM): -3% | growth inhibition ([2]; at 3.7 µM): -1% | growth inhibition ([2]; at 11.0 µM): 0% | growth inhibition ([2]; at 33.0 µM): 0% | growth inhibition ([2]; at 100.0 µM): -1% | growth inhibition ([3]; at 1.2 µM): 1% | growth inhibition ([3]; at 3.7 µM): 3% | growth inhibition ([3]; at 11.0 µM): 3% | growth inhibition ([3]; at 33.0 µM): 3% | growth inhibition ([3]; at 100.0 µM): 5% | growth inhibition ([4]; at 1.2 µM): 0% | growth inhibition ([4]; at 3.7 µM): 2% | growth inhibition ([4]; at 11.0 µM): -1% | growth inhibition ([4]; at 33.0 µM): 0% | growth inhibition ([4]; at 100.0 µM): 1% | growth inhibition ([5]; at 1.2 µM): -3% | growth inhibition ([5]; at 3.7 µM): -2% | growth inhibition [5, 16]: 4% | growth inhibition ([5]; at 11.0 µM): -5% | growth inhibition ([5]; at 33.0 µM): -3% | growth inhibition [5, 17]: 1% | growth inhibition ([5]; at 50.0 µM): 54.5% | growth inhibition ([5]; at 100.0 µM): -2% | growth inhibition ([6]; at 1.2 µM): 0% | growth inhibition ([6]; at 3.7 µM): -2%
